Assay outcomes from PubChem.
ALOX12 inh: blocks human arachidonate 12S-lipoxygenase | AID 1671190 | 580,000 compounds, 1.1% hits | Potency, µM (titrated, usually from 108 µM), usual class: inhibitors | purified 12hLO, xylenol orange hydroperoxide absorbance
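Hydroperoxide product was detected by ferrous iron/xylenol orange as the 573 to 405 nm absorbance ratio. Arachidonic acid at 40 uM (final) was turned over for 30 min at room temperature by 150 nM human 12hLO, pH 7.0 Hepes buffer, after 15 min compound preincubation.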
Gal4-VP16 FLuc: inhibits Gal4-VP16 luciferase reporter, ROR gamma counter-screen | Drosophila S2 Gal4-VP16 UAS-luciferase, luminescence, 20 h | Potency, µM (top dose mostly 53.6 µM), hits mostly inhibitors | 310,000 compounds, 3.5% hits | AID 2546;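 further: Gal4-VP16 expression switched on by copper sulfate through the metallothionein promoter; nearly all actives have a fitted effect of over 50% in size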
ELG1 repair inh: blocks ELG1-dependent DNA repair in HEK293T cells. 330,000 compounds, 2.3% hits. AID 504467. Potency, µM (doses to about 46.1 µM), actives largely listed as inhibitors. HEK293T ELG1-luciferase reporter, luminescence, 16 h; DNA damage induced by 5-fluorouridine; further: nearly all actives have a fitted effect of over 55% in size
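Luminescence from the luciferase reporter, measured 30 min after ONE-Glo reagent at room temperature, was the read-out. Beforehand, 2,000 cells per well were exposed for 16 hr at 37 °C to 5-fluorouridine together with compound or vehicle.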
TDP1 cell CPT: DT40-hTDP1 cell growth loss with CPT; chicken DT40 Tdp1-/-;hTDP1 cells + 20 nM CPT, ATP luminescence, 48 h; Potency, µM (top dose mostly 46.2 µM), actives largely listed as inhibitors; 420,000 compounds, 12% hits; AID 686979; further: nearly all actives have a fitted effect of over 55% in size
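Chicken DT40 Tdp1-/- cells stably complemented with human TDP1 were seeded at 400 cells/well in medium containing 20 nM camptothecin, exposed to pin-transferred compounds, and grown at 37 °C for at least 48 hr. Viability was read as ATP luminescence.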
TDP1 cell noCPT: qHTS for Inhibitors of human tyrosyl-DNA phosphodiesterase 1 (TDP1): qHTS in cells in absence of CPT; DT40 Tdp1-/- hTDP1 cells, no CPT, ATP luminescence, 48 h; Potency, µM (doses to about 46.2 µM), usual class: inhibitors; 420,000 compounds, 15% hits; AID 686978, 2013; further: nearly all actives have a fitted effect of over 55% in size
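Growth kinetics read by CellTiter-Glo luminescence after ≥48 hr at 37 °C. Cells: DT40 Tdp1-/- stably carrying human TDP1, 400 per well, compound exposure in the absence of CPT (DMSO vehicle).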
RORgamma inh: ROR gamma (mouse) transcription inhibition | P51450 | 310,000 compounds, 5.4% hits | Potency, µM (series often up to 53.6 µM), actives largely listed as inhibitors | Drosophila S2 Gal4-RORgamma UAS-luciferase reporter, 20 h; further: nearly all actives have a fitted effect of over 60% in size
Target sequence (P51450 whole entry, looked up, the tested form may be a part): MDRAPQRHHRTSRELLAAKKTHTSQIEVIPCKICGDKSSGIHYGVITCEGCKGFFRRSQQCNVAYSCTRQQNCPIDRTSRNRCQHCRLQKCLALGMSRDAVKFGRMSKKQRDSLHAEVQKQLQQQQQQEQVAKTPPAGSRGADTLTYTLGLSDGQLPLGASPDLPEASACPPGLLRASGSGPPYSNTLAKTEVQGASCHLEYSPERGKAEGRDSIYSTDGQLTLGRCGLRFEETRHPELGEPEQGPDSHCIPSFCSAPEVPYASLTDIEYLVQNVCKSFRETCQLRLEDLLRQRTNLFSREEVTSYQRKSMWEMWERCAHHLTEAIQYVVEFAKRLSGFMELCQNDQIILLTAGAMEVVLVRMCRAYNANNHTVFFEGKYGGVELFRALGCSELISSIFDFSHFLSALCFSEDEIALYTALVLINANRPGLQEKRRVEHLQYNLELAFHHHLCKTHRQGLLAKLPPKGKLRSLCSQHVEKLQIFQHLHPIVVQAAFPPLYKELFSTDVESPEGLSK
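ROR gamma transcriptional activity was tracked as Gal4-UAS luciferase output in stably transfected Drosophila Schneider cells, with compound added 1 hr before 700 uM copper sulfate induction and a 20 hr ambient-temperature incubation.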
A number is an active result; i = inactive; ? = inconclusive; nt = no result shown; [ ] = remark or other dose. The list is not random: actives were taken first. Their share in the collection is about 15%. The call rests on the fitted dose curve; in most records, active means well fitted curve in the direction sought with a large enough effect; inconclusive means small, poorly fitted or top-dose-only effect, or another doubt; inactive means no such curve, though single readings can be large; an effect the other way counts as inactive or inconclusive.

SMILES	ALOX12 inh	Gal4-VP16 FLuc	ELG1 repair inh	TDP1 cell CPT	TDP1 cell noCPT	RORgamma inh
Cc1ccc(N/C(N)=N/c2nc(C)cc(N3CCCCC3)n2)c(C)c1	i	?	16.4µM	2.31µM	2.59µM	i
CC(=O)Nc1ccc(NC(=O)CSc2nc3ccccc3o2)cc1	i	i	?	i	i	i
COC(=O)[C@]1(Cc2ccccc2)N[C@H](CN(C)C(=O)C2CCCCC2)[C@@H]2C(=O)N(Cc3ccccc3)C(=O)[C@@H]21	i	nt	?	21µM	16µM	nt
O=C(O)c1cccc(-c2csc(C(O)(c3ccccc3)C(F)(F)F)n2)c1 (stereo not given)	i	nt	nt	i	i	nt
Cc1ccsc1/C=C\C1=NCCCN1C	nt	i	nt	nt	nt	i[2.98 µM]
O=C(CN1C(=O)C(=O)c2ccccc21)OCN1C(=O)c2ccccc2C1=O	i	i	i	i	i	i
O=C(NC1CCCC1)c1sc2cc(Cl)ccc2c1Cl	i	nt	nt	nt	nt	nt
O=C(Nc1ccccc1)[C@@H]1CC=C[C@@H]2CCN(C3CCCCC3)C(=O)[C@@H]21	i	nt	nt	?	?	nt
C/C(=N\NC(=O)c1ccc(Cl)cc1)c1cccs1	i	16µM	?	i	?	7.1µM
Oc1ccc(N=Nc2ccc3c(c2)OCCO3)c2ncccc12	i	0.398µM	i	2.91µM	2.06µM	0.316µM
NS(=O)(=O)c1ccc(CCNC(=O)CN2CCN(c3ccc(F)cc3)CC2)cc1	i	i	i	?	?	i
CC1(C)CCC(=NNC(N)=S)CC1	?	nt	nt	?	29.1µM	nt
Cc1oc2c(c1C(=O)NCc1cccnc1)C(=O)c1ccccc1C2=O	nt	4.5µM	1.6µM	0.92µM	1µM	?
Cc1cnc(NC(=O)c2cc3c(s2)CCCC3)s1	i	7.08µM	?	i	i	2µM
O=C(Nc1nccs1)c1cn(-c2ccccc2)nc1-c1ccncc1	i	i	?	i	i	i
O=C1NC(c2cccc(Br)c2)=N/C1=C\c1ccco1	45µM	i	?	?	i	i[10 µM]
CN=c1sc(C(=O)Nc2ccccc2)c(C)n1C	?	i	i	i	?	i
O=C(NC1CCCCC1)N[C@H]1CO[C@H]2[C@@H]1OC[C@@H]2n1nnnc1-c1ccc2c(c1)OCO2	44.7µM	nt	nt	nt	nt	nt
CC1(c2ccccc2)N(Cc2ccccc2)C(=O)OC12CCN(Cc1cccnc1)CC2 (stereo not given)	i	nt	nt	nt	nt	nt
COc1cccc(NC(=S)NC(=O)/C=C/c2ccco2)c1	i	?	?	18µM	15µM	11µM
COC(=O)/C(C#N)=C\c1c(OC)[nH]c2ccccc12	?	i	?	?	9.2µM	i
O=C(/C=C/c1ccco1)Nc1ccc(Cl)c(-c2nc3cc(Cl)ccc3o2)c1	?	nt	nt	?	25.9µM	nt
CCOC(=O)c1cc(-c2ccccc2)sc1NC(=O)CCN1CCOCC1	i	nt	nt	nt	nt	nt
COc1ccc(-c2ccc(CN3C(C)C(=O)N(Cc4cn(CCC5OCCO5)nn4)CCS3(=O)=O)cc2)cc1 (stereo not given)	16µM	nt	nt	9.2µM	23µM	nt
O=c1oc2ccccc2cc1-c1csc(Nc2nc3c(F)cccc3s2)n1	i	i	?	15µM	16µM	i
O=C(NCc1ccccc1)c1cc(C2CCCN(C(=O)c3ccc4c(c3)CCO4)C2)on1 (stereo not given)	i	nt	nt	?	?	nt
CC1(C)CC(=O)C2=C(C1)N=C1c3ccccc3C(=O)C1C2c1ccc(Cl)cc1 (stereo not given)	?	i[0.365 µM]	?	?	?	i
Cc1cccc(NC(=O)c2ccccc2SCc2ccc(F)cc2)n1	i	nt	i	?	14.6µM	nt
COc1ccc(C)cc1CN(C)C(=O)Cn1c(=O)c2c(ncn2C)n(C)c1=O	i	nt	nt	nt	nt	nt
COc1ccc(CCNC(=S)Nc2cccc(C)c2C)cc1	i	7.9µM	i	?	?	4µM
